# Experimental data reported in PubChem BioAssay (NCI).
# Values joined by “and” are separate entries in the source; they are usually repeats but may differ in a detail not shown here. Equal entries are not always repeated. This is part of a sample that, as a whole, favours compounds with a hit. Of some 79,000 tested, about 15% had one in any assay. Where a structure was tested more than once in an assay, its records may differ in their call. Active and inactive are the calls of the source. No stated cut-off is given here; in the data, active means growth inhibition above about 70%; inactive means the rest.
# Columns and labels:
# [1] = NCI Yeast Anticancer Drug Screen. Data for the rad52 strain (AID 147);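 further: 0% = growth of vehicle-treated control cultures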; conditions: S. cerevisiae rad52 mutant growth inhibition, stronger effect = higher value
# Summary of the method: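 Screen used a yeast mutant impaired in DNA repair. After compound exposure, growth was measured. Values reflect inhibition compared with vehicle-treated cells.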
# [2] = NCI Yeast Anticancer Drug Screen. Data for the wt1 strain (AID 149);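 further: 0% = growth of vehicle-treated wt1 cultures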; conditions: S. cerevisiae wt1 strain (SPY 50644) growth inhibition, stronger effect = higher value
# Summary of the method: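 Readout: yeast growth inhibition, normalised to vehicle controls, in the wt1 strain exposed to test compounds.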
# [3] = NCI Yeast Anticancer Drug Screen. Data for the rad50EPP+ strain (AID 151);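 further: 0% = growth of vehicle-treated control cultures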; conditions: S. cerevisiae rad50 mutant strain, stronger effect = higher value
# Summary of the method: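 Exposing the rad50EPP+ strain to each compound, growth was compared with vehicle-only cultures to give inhibition.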
# [4] = NCI Yeast Anticancer Drug Screen. Data for the mgt1 strain (AID 153); conditions: S. cerevisiae mgt1 mutant growth inhibition, stronger effect = higher value
# Summary of the method: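 Genetically defined yeast (mgt1) treated with compound; inhibition of growth expressed against vehicle-treated controls.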
# [5] = NCI Yeast Anticancer Drug Screen. Data for the rad50 strain (AID 155);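 further: 0% = growth of vehicle-only cultures of the same strain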; conditions: S. cerevisiae rad50 strain growth inhibition, stronger effect = higher value
# Summary of the method: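 Compounds were tested on a yeast strain with an engineered DNA damage repair alteration; the reported value is growth inhibition normalised to vehicle treatment.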
# [6] = NCI Yeast Anticancer Drug Screen. Data for the mec2-1 strain (AID 157); conditions: S. cerevisiae mec2-1 strain, stronger effect = higher value
# Summary of the method: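 Readout is yeast growth inhibition, normalised to vehicle-treated controls, in the mec2-1 strain exposed to compound.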
# [7] = NCI Yeast Anticancer Drug Screen. Data for the rad14 strain (AID 159);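 further: 0% = growth of vehicle-treated control cultures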; conditions: S. cerevisiae rad14 strain growth inhibition, stronger effect = higher value
# Summary of the method: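 Compound-treated yeast with a defined DNA-repair lesion; growth inhibition normalised to vehicle-treated cultures.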
# [8] = NCI Yeast Anticancer Drug Screen. Data for the sgs1 mgt1 strain (AID 161);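 further: 0% = growth of cultures given vehicle only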; conditions: S. cerevisiae sgs1 mgt1 strain, stronger effect = higher value
# Summary of the method: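 Percent growth inhibition was derived by comparing compound-exposed mutant yeast with vehicle-exposed cultures. The strain carries alterations in DNA damage repair.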
# [9] = NCI Yeast Anticancer Drug Screen. Data for the CLN2oe strain (AID 163);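 further: 0% = growth of vehicle-only control cultures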; conditions: S. cerevisiae CLN2oe strain, stronger effect = higher value
# Summary of the method: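 Values reflect how much compound exposure reduced yeast growth, referenced to vehicle-exposed cells. Assay organism is a strain with a defined genetic change affecting cell-cycle control.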
# [10] = NCI Yeast Anticancer Drug Screen. Data for the cln2 rad14 strain (AID 165);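 further: 0% = growth equal to vehicle treated cultures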; conditions: S. cerevisiae cln2 rad14 strain, stronger effect = higher value
# Summary of the method: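 Relative to vehicle controls, growth inhibition of compound-treated cln2 rad14 yeast was recorded.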
# [11] = NCI Yeast Anticancer Drug Screen. Data for the bub3 strain (AID 167); conditions: S. cerevisiae bub3 mutant strain, stronger effect = higher value
# Summary of the method: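 Growth of a checkpoint-deficient yeast mutant is measured after compound exposure. Values represent inhibition relative to vehicle.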
# [12] = NCI Yeast Anticancer Drug Screen. Data for the wt2 strain (AID 169);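 further: 0% = growth of vehicle-treated yeast cultures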; conditions: S. cerevisiae wt2 strain growth inhibition, stronger effect = higher value
# Summary of the method: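 Values express reduction in yeast growth under compound treatment, referenced to vehicle-treated cells.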
# [13] = NCI Yeast Anticancer Drug Screen. Data for the mlh1 strain (AID 171);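 further: 0% = growth of vehicle-treated control cultures of the same strain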; conditions: S. cerevisiae mlh1 strain growth inhibition, stronger effect = higher value
# Summary of the method: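 Steps: expose the defined-mutant yeast strain to compound; expose a parallel culture to vehicle; measure growth; express compound effect as inhibition relative to the vehicle culture.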
# [14] = NCI Yeast Anticancer Drug Screen. Data for the sgs1 strain (AID 173);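 further: 0% = growth of vehicle-only control cultures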; conditions: S. cerevisiae sgs1 mutant, stronger effect = higher value
# Summary of the method: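 Treat defined-mutant yeast with compound; measure growth; calculate inhibition relative to vehicle-treated cells.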
# [15] = NCI Yeast Anticancer Drug Screen. Data for the mlh1 rad18 strain (AID 175); conditions: S. cerevisiae mlh1 rad18 strain growth inhibition, stronger effect = higher value
# Summary of the method: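 Test agents were incubated with a yeast strain of defined genotype (DNA damage repair defect). Inhibition of growth was derived by comparison with vehicle-exposed cultures.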
# [16] = at 5.0 µM (retest, dose inferred, filed as 0.5)
# [17] = at 50.0 µM (retest, dose inferred, filed as 5.0)
compound,measurement,setting,value
O=c1ssc(=Nc2ccccc2)n1-c1ccccc1,growth inhibition,[1]; at 1.2 µM,10% (inactive)
same,growth inhibition,[1]; at 3.7 µM,9% (inactive)
same,growth inhibition,[1]; at 11.0 µM,5% (inactive)
same,growth inhibition,[1]; at 33.0 µM,20% (inactive)
same,growth inhibition,[1]; at 100.0 µM,62% (inactive)
same,growth inhibition,[2]; at 1.2 µM,-3% (inactive)
same,growth inhibition,[2]; at 3.7 µM,-5% (inactive)
same,growth inhibition,[2]; at 11.0 µM,-4% (inactive)
same,growth inhibition,[2]; at 33.0 µM,0% (inactive)
same,growth inhibition,[2]; at 100.0 µM,11% (inactive)
same,growth inhibition,[3]; at 1.2 µM,6% (inactive)
same,growth inhibition,[3]; at 3.7 µM,3% (inactive)
same,growth inhibition,[3]; at 11.0 µM,3% (inactive)
same,growth inhibition,[3]; at 33.0 µM,32% (inactive)
same,growth inhibition,[3]; at 100.0 µM,80% (active)
same,growth inhibition,[4]; at 1.2 µM,0% (inactive)
same,growth inhibition,[4]; at 3.7 µM,2% (inactive)
same,growth inhibition,[4]; at 11.0 µM,0% (inactive)
same,growth inhibition,[4]; at 33.0 µM,12% (inactive)
same,growth inhibition,[4]; at 100.0 µM,39% (inactive)
same,growth inhibition,[5]; at 1.2 µM,9% (inactive)
same,growth inhibition,[5]; at 3.7 µM,5% (inactive)
same,growth inhibition,[5]; [16],23% (inactive) and 20% (inactive)
same,growth inhibition,[5]; at 11.0 µM,2% (inactive)
same,growth inhibition,[5]; at 33.0 µM,29% (inactive)
same,growth inhibition,[5]; [17],99% (active)
same,growth inhibition,[5]; at 50.0 µM,99.5% (active) and 99% (active)
same,growth inhibition,[5]; at 100.0 µM,72% (active)
same,growth inhibition,[6]; at 1.2 µM,-6% (inactive)
same,growth inhibition,[6]; at 3.7 µM,-3% (inactive)
same,growth inhibition,[6]; [16],-2% (inactive) and 5% (inactive)
same,growth inhibition,[6]; at 11.0 µM,-3% (inactive)
same,growth inhibition,[6]; at 33.0 µM,5% (inactive)
same,growth inhibition,[6]; [17],97% (active) and 98% (active)
same,growth inhibition,[6]; at 50.0 µM,99.8% (active) and 99.5% (active)
same,growth inhibition,[6]; at 100.0 µM,33% (inactive)
same,growth inhibition,[7]; at 1.2 µM,5% (inactive)
same,growth inhibition,[7]; at 3.7 µM,4% (inactive)
same,growth inhibition,[7]; at 11.0 µM,1% (inactive)
same,growth inhibition,[7]; at 33.0 µM,11% (inactive)
same,growth inhibition,[7]; at 100.0 µM,30% (inactive)
same,growth inhibition,[8]; [16],49% (inactive) and 27% (inactive)
same,growth inhibition,[8]; [17],99% (active) and 100% (active)
same,growth inhibition,[8]; at 50.0 µM,98.2% (active) and 99.3% (active)
same,growth inhibition,[9]; at 1.2 µM,2% (inactive)
same,growth inhibition,[9]; at 3.7 µM,-4% (inactive)
same,growth inhibition,[9]; at 11.0 µM,-4% (inactive)
same,growth inhibition,[9]; at 33.0 µM,7% (inactive)
same,growth inhibition,[9]; at 100.0 µM,30% (inactive)
same,growth inhibition,[10]; [16],-11% (inactive) and -1% (inactive)
same,growth inhibition,[10]; [17],86% (active) and 64% (inactive)
same,growth inhibition,[10]; at 50.0 µM,99.5% (active) and 66.2% (inactive)
same,growth inhibition,[11]; at 1.2 µM,-5% (inactive)
same,growth inhibition,[11]; at 3.7 µM,-9% (inactive)
same,growth inhibition,[11]; [16],12% (inactive) and 1% (inactive)
same,growth inhibition,[11]; at 11.0 µM,-7% (inactive)
same,growth inhibition,[11]; at 33.0 µM,6% (inactive)
same,growth inhibition,[11]; [17],99% (active) and 100% (active)
same,growth inhibition,[11]; at 50.0 µM,99.5% (active) and 99.7% (active)
same,growth inhibition,[11]; at 100.0 µM,37% (inactive)
same,growth inhibition,[12]; at 1.2 µM,-9% (inactive)
same,growth inhibition,[12]; at 3.7 µM,-15% (inactive)
same,growth inhibition,[12]; at 11.0 µM,-9% (inactive)
same,growth inhibition,[12]; at 33.0 µM,-9% (inactive)
same,growth inhibition,[12]; at 100.0 µM,15% (inactive)
same,growth inhibition,[13]; at 1.2 µM,7% (inactive)
same,growth inhibition,[13]; at 3.7 µM,4% (inactive)
same,growth inhibition,[13]; at 11.0 µM,2% (inactive)
same,growth inhibition,[13]; at 33.0 µM,17% (inactive)
same,growth inhibition,[13]; at 100.0 µM,48% (inactive)
same,growth inhibition,[14]; at 1.2 µM,-15% (inactive)
same,growth inhibition,[14]; at 3.7 µM,7% (inactive)
same,growth inhibition,[14]; at 11.0 µM,-6% (inactive)
same,growth inhibition,[14]; at 33.0 µM,34% (inactive)
same,growth inhibition,[14]; at 100.0 µM,79% (active)
same,growth inhibition,[15]; [16],75% (active) and 8% (inactive)
same,growth inhibition,[15]; [17],99% (active) and 82% (active)
same,growth inhibition,[15]; at 50.0 µM,95.4% (active) and 98.7% (active)
